Results filed as inconclusive are left out. Active and inactive are the calls of the source. How the source made its calls: active means hit-call score of the fitted dose curve at least 0.9, where 1 is the maximum; inconclusive means response in the unintended direction; inactive means score below 0.9.
Test: CCTE_Harrill_HTTr_CellCount_MCF7: CCTE's Cell Proliferation Assessment for the High-Throughput Transcriptomics (HTTr) Platform, Harrill Lab (AID 2284012);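 further: cells exposed to compound for six hours; intended direction is loss of nuclei count meaning fewer cells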
Source text: This is a cell-based assay that evaluates cell viability and cell growth using high content imaging to count the number of Hoechst-labeled nuclei that are present in an assay well in 384-well format.This is a cell-based assay that evaluates cell viability and cell growth in MCF-7 cells. This was part of a full screening experiment. High content imaging is used to count the number of Hoechst-labeled nuclei that are present in an assay well in 384-well format.The assay component endpoint CCTE_Harrill_HTTr_CellCount_MCF7 was analyzed with bidirectional fitting relation to DMSO as the negative control and baseline of activity. Using a type of viability reporter, loss-of-signal activity can be used to understand changes in cell count. To generalize the intended target to other relatable targets, this assay endpoint is annotated to cell cycle, where the subfamily is cell count.
Chemicals were tested in MCF7 cells in an eight point dilution series with a six hour exposure duration.

outcome, inactive:
CCCCCCCCOC(=O)c1cc(O)c(O)c(O)c1
Cc1occc1C(=O)Nc1ccc(C(=O)N2CCC(F)(F)/C(=C\C(=O)N3CCC(N4CCCCC4)CC3)c3ccccc32)cc1
CCCCOC(=O)c1ccc(O)cc1
C[C@]12CC[C@@H]3c4ccc(O)cc4CC[C@H]3[C@@H]1CC[C@H]2O
O=C1O[C@H]([C@@H](O)CO)C(O)=C1O
CCN(CC)C(=O)c1cc(S(=O)(=O)Cc2ccccc2)c(N2CCC(c3ccccc3)CC2)cc1N(CC)CCN(C)C
O=C(OCCCCCCOC(=O)c1ccccc1)c1ccccc1
Cc1cc(F)ccc1-c1cc(N2CC[C@@H](O)[C@H]2CO)ncc1N(C)C(=O)C(C)(C)c1cc(C(F)(F)F)cc(C(F)(F)F)c1
CN(C[C@@H](CC[N+]12CCC(C3CCCCC3)(CC1)CC2)c1ccc(Cl)c(Cl)c1)C(=O)c1cc(C(F)(F)F)cc(C(F)(F)F)c1
CCCCCCCCCCCC[N+](C)(C)C
Oc1ccccc1
Cc1cn([C@H]2C[C@H](N=[N+]=[N-])[C@@H](CO)O2)c(=O)[nH]c1=O
O=C(O)Cc1cc(I)c(Oc2ccc(O)c(I)c2)c(I)c1
CCCCCCCC[Si](OCC)(OCC)OCC
O=c1[nH]sc2ccccc12
Cc1oc2c(NC(=O)c3c(Cl)cccc3Cl)cccc2c1C(C)(C)O
CCCCCCCCCC(=O)O
O=C(O)c1ccccc1C(=O)OCc1ccccc1
O=c1c(-c2ccc(O)cc2)coc2cc(O)cc(O)c12
Cc1c2ccccc2c(C)c2c1ccc1ccccc12
O=C1c2ccccc2C(=O)N1CCc1noc(-c2ccc(CN3CCCCCC3)s2)n1
CCCOC(=O)c1cc(O)c(O)c(O)c1
CN(C)c1ccc(C(=C2C=CC(=[N+](C)C)C=C2)c2ccc(N(C)C)cc2)cc1
Cc1ncc(CO)c(CO)c1O
Clc1cc(Cl)c2c(c1)N=C1CCCCCN1C2
OC12N=C(c3ccccc3)SC1Cc1cc(Cl)ccc12 (stereo not given)
Cc1ccc2oc(CN(Cc3ccccc3)C(=O)Nc3c(F)cc(F)cc3F)c(-c3ccc(Cl)cc3)c2c1
CC(O)CC(C)(C)O (stereo not given)
CCN(Cc1cccc(S(=O)(=O)O)c1)c1ccc(C(=C2C=CC(=[N+](CC)Cc3cccc(S(=O)(=O)O)c3)C=C2)c2ccccc2S(=O)(=O)[O-])cc1
CCCC(=O)OCCC(C)C
CCCCCCCCCCCO
Cc1cccc2ccccc12
CC(=O)N1CCN(c2ccc(OC[C@H]3CO[C@](Cn4ccnc4)(c4ccc(Cl)cc4Cl)O3)cc2)CC1
CC(C)(C)c1cc(/C=C2\SC(N)=NC2=O)cc(C(C)(C)C)c1O
Cc1ccc(C(C)C)cc1
COc1cc(C(=O)NC2CCN(C)CC2)ccc1Nc1ncc2c(n1)N(C1CCCC1)CC(F)(F)C(=O)N2C
C[C@]12CC[C@@H]3c4ccc(O)cc4CC[C@H]3[C@@H]1CCC2=O
NC(=O)c1nc(-c2cccc(-c3cc(F)ccc3OCC(F)(F)C(F)(F)F)c2)n[nH]1
CCCCOC(=O)CC(CC(=O)OCCCC)(OC(C)=O)C(=O)OCCCC
O=CCCCC=O
